# Measurements taken from PubChem BioAssay (EPA / NIEHS).
# “And” between values parts separate entries of the source, which are not always exact repeats. Equal values may be shown once. Some structures have more than one record in an assay (separate samples or runs), and their calls can disagree. The source made the active and inactive calls. How the source made its calls: active means hit-call score of the fitted dose curve at least 0.9, where 1 is the maximum; inactive means score below 0.9.
# What was measured:
# [1] = APR_HepG2_NuclearSize_72hr: Apredica 72-hour HepG2 Assay for Nuclear Size (AID 2282925); conditions: high-content imaging, actives raise or lower the signal
# In short: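 Read-out: nuclear diameter from Hoechst 33342 images (ArrayScan, 20x, six fields/well), via cell-cycle image analysis. HepG2 were dosed 0.39–200 uM for 72 hr in 0.5% DMSO. Bidirectional fit relative to DMSO.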
# [2] = ATG_CRE_CIS: Attagene CIS-FACTORIAL HepG2 Assay for human cAMP Responsive Element (CRE) binding protein 3 (AID 2282926); conditions: HepG2 CRE cis-reporter, Attagene multiplexed mRNA; actives raise or lower the signal
# In short: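 Cells carrying cis-regulated reporter constructs respond through their own endogenous factors. After 24 h treatment, RNA is reverse-transcribed, amplified, labelled and sized by capillary electrophoresis; up- and down-regulation are both scored against vehicle.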
# [3] = target: CCAAT/enhancer-binding protein beta (Homo sapiens) (UniProt P17676); experiment: ATG_C_EBP_CIS: Attagene CIS-FACTORIAL HepG2 Assay for human CCAAT/Enhancer Binding Protein (C/EBP) beta (AID 2282927); conditions: HepG2 Attagene cis-factorial transcription factor reporter; actives raise or lower the signal
# In short: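 HepG2, transient MRTU transfection, 24 h treatment. RT-PCR plus CE fluorescence; DMSO negative control, bidirectional fit.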
# [4] = ATG_CMV_CIS: Attagene CIS-FACTORIAL HepG2 Assay for human CMV (Internal Marker) (AID 2282928); conditions: HepG2 CMV promoter reporter, transcription factor profiling; actives raise or lower the signal;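 further: endpoint acts as a background internal control marker rather than a target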
# In short: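 24 h chemical treatment, HepG2 with transient multi-reporter transfection; RNA → oligo(dT) RT → PCR → 6-FAM extension → HpaI digest → CE fluorescence. Bidirectional fit, DMSO negative control.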
# [5] = ATG_DR4_LXR_CIS: Attagene CIS-FACTORIAL HepG2 Assay for human Liver X Receptor (LXR), DR4 submotif (AID 2282929); conditions: HepG2 Attagene DR4 cis-reporter, mRNA transcription; actives raise or lower the signal
# In short: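 Transiently transfected HepG2 liver cells; cis-regulated reporters; 24 h dosing. RT-PCR plus CE read-out of reporter mRNA. DMSO baseline, bidirectional curve fitting.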
# [6] = target: Aryl hydrocarbon receptor (Homo sapiens) (UniProt P35869); experiment: ATG_Ahr_CIS: Attagene CIS-FACTORIAL HepG2 Assay for human Aryl Hydrocarbon Receptor (Ahr) (AID 2282930); conditions: HepG2 AhR cis-factorial reporter transcription; actives raise or lower the signal
# In short: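 Endogenous factor activity is tracked through cis-promoter reporter units transfected into HepG2 cells. Transcript levels at 24 h are read by fluorescent RT-PCR and capillary electrophoresis, with activity in either direction scored relative to DMSO.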
# [7] = ATG_AP_1_CIS: Attagene CIS-FACTORIAL HepG2 Assay for human Activator Protein 1 (AP-1) (AID 2282931); conditions: HepG2 Attagene cis-factorial AP-1 reporter mRNA; actives raise or lower the signal
# In short: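 We transfected HepG2 cells transiently with a set of cis-regulated reporter transcription units, dosed them for 24 h, and quantified reporter mRNA via RT-PCR and capillary electrophoresis, scoring gain or loss of signal relative to DMSO.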
# [8] = ATG_AP_2_CIS: Attagene CIS-FACTORIAL HepG2 Assay for human Activator Protein 2 (AP-2) (AID 2282932); conditions: HepG2 AP-2 cis-reporter, Attagene transcription factor profiling; actives raise or lower the signal
# In short: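 Read-out: fluorescent reporter mRNA via RT-PCR and capillary electrophoresis, 24 h post-dose in transiently transfected HepG2. Endogenous factors drive cis-promoter reporters; gain or loss of signal fitted bidirectionally against DMSO.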
# [9] = ATG_BRE_CIS: Attagene CIS-FACTORIAL HepG2 Assay for human Bone Morphogenetic Protein (BMP) Response Element (BRE) (AID 2282933); conditions: HepG2 BMP response element reporter, Attagene transcription factor profiling; actives raise or lower the signal
# In short: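 Multiplexed cis-reporter assay, HepG2, 24 h exposure. mRNA from reporter units quantified via RT-PCR/CE; DMSO baseline; bidirectional curve fit.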
# [10] = target: Retinoic acid receptor alpha (Homo sapiens) (UniProt P10276); experiment: ATG_DR5_RAR_CIS: Attagene CIS-FACTORIAL HepG2 Assay for human Retinoic Acid Receptor Alpha (RARE), DR5 submotif (AID 2282934); conditions: HepG2 Attagene cis-factorial RARE DR5 reporter, mRNA; actives raise or lower the signal;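 on AC50: reporter responds to endogenous RAR alpha beta and gamma in HepG2 not RARA alone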
# In short: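 After 24 h of chemical exposure, transiently transfected HepG2 cells were lysed for total RNA; the DR5-regulated reporter transcript was quantified via RT-PCR and capillary electrophoresis, with activity fitted bidirectionally against DMSO.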
# [11] = target: Transcription factor E2F1 (Homo sapiens) (UniProt Q01094); experiment: ATG_E2F_CIS: Attagene CIS-FACTORIAL HepG2 Assay for human E2F Transcription Factor 1 (AID 2282935); conditions: HepG2 Attagene cis-reporter, E2F reporter RNA transcripts; actives raise or lower the signal
# In short: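 Transient MRTU transfection of HepG2; 24 h compound exposure; RNA → oligo(dT) RT → PCR → FAM label → HpaI cut → CE fluorescence. Gain/loss of signal fit against DMSO.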
# [12] = ATG_E_Box_CIS: Attagene CIS-FACTORIAL HepG2 Assay for human Enhancer Box (E-box) (AID 2282936); conditions: HepG2 E-box cis-reporter transcription, actives raise or lower the signal
# In short: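 Transiently transfected HepG2, endogenous TF-driven reporters, 24 h dosing. Readout: RT-PCR plus capillary electrophoresis of fluorescent reporter fragments. Gain or loss of signal fitted bidirectionally against DMSO baseline.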
# [13] = ATG_M_61_CIS: Attagene CIS-FACTORIAL HepG2 Assay for M61 Transcription Factor (Internal Marker) (AID 2282937); conditions: HepG2 Attagene CIS-FACTORIAL M61 internal marker reporter; actives raise or lower the signal
# In short: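 Multiplexed reporter mRNA assay, HepG2 human hepatoma cells, 24 h treatment. Signal: FAM-labelled, HpaI-digested RT-PCR fragments by CE. Fit: bidirectional, baseline DMSO.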
# [14] = ATG_EGR_CIS: Attagene CIS-FACTORIAL HepG2 Assay for human Early Growth Response 1 (EGR1) (AID 2282938); conditions: HepG2 Attagene CIS-FACTORIAL EGR reporter mRNA; actives raise or lower the signal
# In short: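 Multiplexed cis-reporter system in human hepatoma HepG2 cells, transiently transfected. Cells are dosed for 24 h; reporter transcripts are amplified, fluorescently tagged and sized by capillary electrophoresis, with DMSO as negative control.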
# [15] = ATG_M_19_CIS: Attagene CIS-FACTORIAL HepG2 Assay for M19 Transcription Factor (Internal Marker) (AID 2282939); conditions: HepG2 Attagene CIS-FACTORIAL M19 internal marker reporter; actives raise or lower the signal
# In short: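 Signals come from fluorescence of labelled reporter-specific PCR fragments resolved by capillary electrophoresis, following 24 h treatment of HepG2 cells transfected with cis-promoter reporter units; activity was fitted in both directions relative to DMSO.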
# [16] = ATG_ERE_CIS: Attagene CIS-FACTORIAL HepG2 Assay for Estrogen Response Element (ERE) (AID 2282940); conditions: HepG2 ERE cis-reporter, Attagene RNA transcript; actives raise or lower the signal
# In short: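 Fluorescence of capillary-separated, FAM-labelled reporter cDNA fragments indicates reporter mRNA levels in HepG2 cells exposed to chemicals for 24 h. Transient transfection with cis-regulated units; data fitted in both directions against DMSO.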
# [17] = ATG_Ets_CIS: Attagene CIS-FACTORIAL HepG2 Assay for human Erythroblast Transformation Specific (ETS) (AID 2282941); conditions: HepG2 ETS cis-reporter transcription, actives raise or lower the signal
# In short: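 Cis-regulated reporter mRNA induction in HepG2 (transient transfection), 24 h exposure, RT-PCR plus capillary electrophoresis detection; DMSO serves as negative control and baseline.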
# [18] = target: Hepatocyte nuclear factor 3-beta (Homo sapiens) (UniProt Q9Y261); experiment: ATG_FoxA2_CIS: Attagene CIS-FACTORIAL HepG2 Assay for human Forkhead box A2 (FOXA2) (AID 2282942); conditions: HepG2 cis-reporter transcription factor activity, 24 h; actives raise or lower the signal
# In short: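 Multiplexed cis-element reporter assay in transiently transfected HepG2. Twenty-four hours post-dosing, RNA was reverse-transcribed, amplified, FAM-labelled, HpaI-digested and separated by CE. Activity gain or loss relative to DMSO.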
# [19] = ATG_FoxO_CIS: Attagene CIS-FACTORIAL HepG2 Assay for human Forkhead box O (FoxO) (AID 2282943); conditions: HepG2 Attagene cis-reporter, FoxO element, mRNA; actives raise or lower the signal
# In short: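 Transfected HepG2 reporter cells exposed to test chemical for 24 h; reporter RNA measured by reverse transcription, PCR and fluorescent capillary electrophoresis; curves fitted for increases and decreases against DMSO.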
# [20] = ATG_GATA_CIS: Attagene CIS-FACTORIAL HepG2 Assay for human GATA Binding Protein (AID 2282944); conditions: HepG2 GATA cis-element reporter, Attagene multiplex mRNA; actives raise or lower the signal
# In short: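 After transfecting HepG2 cells with multiple cis-regulated reporter units, chemicals are dosed for 24 h; isolated RNA undergoes RT-PCR and fluorescent labeling before capillary electrophoresis, with activity expressed against DMSO.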
# Sequence of Hepatocyte nuclear factor 3-beta (Homo sapiens) (Q9Y261 whole entry, looked up): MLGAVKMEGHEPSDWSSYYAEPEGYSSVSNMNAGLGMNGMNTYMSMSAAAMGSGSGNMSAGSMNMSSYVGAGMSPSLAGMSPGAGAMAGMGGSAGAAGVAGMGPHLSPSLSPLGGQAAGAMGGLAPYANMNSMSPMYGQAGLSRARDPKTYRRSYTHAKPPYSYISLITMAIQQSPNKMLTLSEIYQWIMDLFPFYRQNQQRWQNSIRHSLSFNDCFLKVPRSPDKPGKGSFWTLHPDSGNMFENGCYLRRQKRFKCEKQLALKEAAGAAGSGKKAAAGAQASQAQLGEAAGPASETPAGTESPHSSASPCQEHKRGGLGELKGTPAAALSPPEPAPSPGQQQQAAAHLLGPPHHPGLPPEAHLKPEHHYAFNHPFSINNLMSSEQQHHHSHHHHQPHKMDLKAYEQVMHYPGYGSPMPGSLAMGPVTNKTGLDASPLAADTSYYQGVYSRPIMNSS
# Sequence of Aryl hydrocarbon receptor (Homo sapiens) (P35869 whole entry, looked up): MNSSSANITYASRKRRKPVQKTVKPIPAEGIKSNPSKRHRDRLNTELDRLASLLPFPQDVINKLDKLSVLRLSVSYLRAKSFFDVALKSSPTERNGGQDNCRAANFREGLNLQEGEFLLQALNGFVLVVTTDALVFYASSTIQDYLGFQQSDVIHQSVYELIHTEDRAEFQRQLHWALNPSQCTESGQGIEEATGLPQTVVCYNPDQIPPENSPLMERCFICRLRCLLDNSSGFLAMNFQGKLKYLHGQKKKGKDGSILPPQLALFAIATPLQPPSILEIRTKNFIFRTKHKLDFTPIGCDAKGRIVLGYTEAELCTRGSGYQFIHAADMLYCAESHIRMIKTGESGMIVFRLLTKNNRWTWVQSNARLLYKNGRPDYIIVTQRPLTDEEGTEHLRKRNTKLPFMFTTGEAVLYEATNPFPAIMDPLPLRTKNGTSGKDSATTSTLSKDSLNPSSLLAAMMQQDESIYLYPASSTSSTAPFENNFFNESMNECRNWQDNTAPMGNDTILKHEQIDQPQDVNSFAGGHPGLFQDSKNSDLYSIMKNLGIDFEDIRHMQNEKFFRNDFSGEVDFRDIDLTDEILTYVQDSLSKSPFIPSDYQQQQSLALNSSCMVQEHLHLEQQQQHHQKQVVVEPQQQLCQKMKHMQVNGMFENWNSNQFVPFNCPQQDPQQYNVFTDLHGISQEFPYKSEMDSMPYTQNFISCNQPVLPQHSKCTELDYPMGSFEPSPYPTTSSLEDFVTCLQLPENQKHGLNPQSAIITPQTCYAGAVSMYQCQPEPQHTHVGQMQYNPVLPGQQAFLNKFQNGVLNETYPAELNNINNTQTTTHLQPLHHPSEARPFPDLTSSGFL
# Sequence of Transcription factor E2F1 (Homo sapiens) (Q01094 whole entry, looked up): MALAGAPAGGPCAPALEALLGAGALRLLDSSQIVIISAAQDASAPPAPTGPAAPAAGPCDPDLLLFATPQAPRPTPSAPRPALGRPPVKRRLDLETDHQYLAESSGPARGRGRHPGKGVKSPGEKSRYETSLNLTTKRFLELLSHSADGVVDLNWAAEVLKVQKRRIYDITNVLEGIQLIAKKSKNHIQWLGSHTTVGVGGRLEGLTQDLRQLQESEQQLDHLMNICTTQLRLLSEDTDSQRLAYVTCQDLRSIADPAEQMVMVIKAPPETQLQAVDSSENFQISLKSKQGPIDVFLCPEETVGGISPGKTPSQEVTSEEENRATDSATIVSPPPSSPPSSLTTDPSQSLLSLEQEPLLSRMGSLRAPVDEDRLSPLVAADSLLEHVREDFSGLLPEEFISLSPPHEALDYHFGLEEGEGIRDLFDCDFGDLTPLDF
# Sequence of Retinoic acid receptor alpha (Homo sapiens) (P10276 whole entry, looked up): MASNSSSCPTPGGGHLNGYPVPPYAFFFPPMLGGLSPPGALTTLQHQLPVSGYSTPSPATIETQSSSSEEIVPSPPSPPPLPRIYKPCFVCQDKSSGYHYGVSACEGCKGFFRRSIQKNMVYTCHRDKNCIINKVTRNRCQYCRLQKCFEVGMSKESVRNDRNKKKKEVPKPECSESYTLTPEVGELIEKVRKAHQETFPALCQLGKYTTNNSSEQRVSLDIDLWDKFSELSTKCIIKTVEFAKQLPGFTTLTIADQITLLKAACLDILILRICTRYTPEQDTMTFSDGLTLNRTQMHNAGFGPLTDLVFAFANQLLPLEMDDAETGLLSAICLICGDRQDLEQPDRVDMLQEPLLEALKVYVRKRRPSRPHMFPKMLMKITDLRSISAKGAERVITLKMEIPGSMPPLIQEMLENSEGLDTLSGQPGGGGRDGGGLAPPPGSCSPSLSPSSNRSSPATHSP
# Sequence of CCAAT/enhancer-binding protein beta (Homo sapiens) (P17676 whole entry, looked up): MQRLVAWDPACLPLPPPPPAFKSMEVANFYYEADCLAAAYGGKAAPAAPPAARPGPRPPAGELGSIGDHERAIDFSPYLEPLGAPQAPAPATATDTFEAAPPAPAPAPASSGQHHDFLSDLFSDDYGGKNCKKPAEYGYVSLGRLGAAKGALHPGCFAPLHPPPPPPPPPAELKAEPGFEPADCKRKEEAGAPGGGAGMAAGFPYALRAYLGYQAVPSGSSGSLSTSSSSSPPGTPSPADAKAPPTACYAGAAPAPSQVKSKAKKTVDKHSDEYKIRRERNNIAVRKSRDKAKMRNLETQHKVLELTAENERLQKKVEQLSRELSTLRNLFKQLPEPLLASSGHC
compound,measurement,setting,value
Cc1cc(C)c(O)c(C)c1,outcome,[1],inactive
same,outcome,[2],inactive
same,outcome,[3],inactive
same,AC50,[4],100 µM (active)
same,outcome,[5],inactive
same,outcome,[6],inactive
same,outcome,[7],inactive
same,outcome,[8],inactive
same,outcome,[9],inactive
same,AC50,[10],100 µM (active)
same,outcome,[11],inactive
same,outcome,[12],inactive
same,outcome,[13],inactive
same,outcome,[14],inactive
same,outcome,[15],inactive
same,outcome,[16],inactive
same,outcome,[17],inactive
same,outcome,[18],inactive
same,outcome,[19],inactive
same,outcome,[20],inactive
CC(C)(C)c1cccc(C(C)(C)C)c1O,outcome,[1],inactive
same,AC50,[2],146 µM (active)
same,outcome,[3],inactive
same,AC50,[4],100 µM (active)
same,outcome,[5],inactive
same,outcome,[6],inactive
same,AC50,[7],128 µM (active)
same,outcome,[8],inactive
same,outcome,[9],inactive
same,AC50,[10],100 µM (active)
same,AC50,[11],188 µM (active)
same,outcome,[12],inactive
same,outcome,[13],inactive
same,outcome,[14],inactive
same,outcome,[15],inactive
same,outcome,[16],inactive
same,AC50,[17],166 µM (active)
same,outcome,[18],inactive
same,outcome,[19],inactive
same,outcome,[20],inactive
CCCCC(CC)COC(=O)CCCCC(=O)OCC(CC)CCCC (stereo not drawn),outcome,[1],inactive
same,outcome,[2],inactive
same,outcome,[3],inactive
same,outcome,[4],inactive
same,outcome,[5],inactive
same,AC50,[6],87.3 µM (active)
same,outcome,[7],inactive
same,outcome,[8],inactive
same,outcome,[9],inactive
same,outcome,[10],inactive
same,outcome,[11],inactive
same,outcome,[12],inactive
same,outcome,[13],inactive
same,outcome,[14],inactive
same,outcome,[15],inactive
same,outcome,[16],inactive
same,outcome,[17],inactive
same,outcome,[18],inactive
same,outcome,[19],inactive
same,outcome,[20],inactive
CCCCCCC(=O)O,outcome,[1],inactive
same,outcome,[2],inactive
same,outcome,[3],inactive
same,outcome,[4],inactive
same,outcome,[5],inactive
same,outcome,[6],inactive
same,outcome,[7],inactive
same,outcome,[8],inactive
same,outcome,[9],inactive
same,outcome,[10],inactive
same,outcome,[11],inactive
same,outcome,[12],inactive
same,outcome,[13],inactive
same,outcome,[14],inactive
same,outcome,[15],inactive
same,outcome,[16],inactive
same,outcome,[17],inactive
same,outcome,[18],inactive
same,outcome,[19],inactive
same,outcome,[20],inactive
CCC(=C(c1ccc(O)cc1)c1ccc(OCCN(C)C)cc1)c1ccccc1,outcome,[1],inactive
same,outcome,[2],inactive
same,outcome,[3],inactive
same,AC50,[4],5.22 µM (active) and 7.1 µM (active)
same,outcome,[4],inactive
same,AC50,[5],9.72 µM (active) and 2.37 µM (active)
same,outcome,[5],inactive
same,outcome,[6],inactive
same,outcome,[7],inactive
same,outcome,[8],inactive
same,AC50,[9],10.5 µM (active)
same,outcome,[9],inactive
same,AC50,[10],11.1 µM (active)
same,outcome,[10],inactive
same,AC50,[11],10.8 µM (active)
same,outcome,[11],inactive
same,AC50,[12],9.17 µM (active) and 7.1 µM (active) and 3.43 µM (active)
same,outcome,[12],inactive
same,AC50,[14],9.87 µM (active) and 10.8 µM (active)
same,outcome,[14],inactive
same,AC50,[15],10.7 µM (active)
same,outcome,[15],inactive
same,outcome,[16],inactive
same,outcome,[17],inactive
same,outcome,[18],inactive
same,outcome,[19],inactive
same,AC50,[20],10.5 µM (active)
same,outcome,[20],inactive
